Experiment [1] is described as follows: antimalarial activity against Dd2 strain (AID 2302;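 active = growth inhibition above 50% at the single 2 µM test dose, taken to imply half-maximal potency below 2 µM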;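 note: 0% = DMSO untreated growth and 100% = chloroquine plus artemisinin killed control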). The following applies: P. falciparum Dd2 in RBCs, LDH growth readout, 72 h; at 2 µM; stronger effect = higher value.
Experiment [2] in a line: human hepatoma cell viability loss – ATP luminescence, cytotoxicity control for P. falciparum antimalarial project, primary screen (AID 2303;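 active = inhibition above 50%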;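 note: 0% = DMSO wells and 100% = digitonin-killed cells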). The settings on record: HepG2 viability, 24-48 h, at 10 µM, stronger effect = higher value.
Experiment [3] concerns the target L-lactate dehydrogenase (Plasmodium falciparum (isolate CDC / Honduras)) (UniProt Q27743). As to the kind of experiment: PfLDH activity inhibition – cell lysate, 3D7 strain, counter-screen for P. falciparum growth inhibition project (AID 2304).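 Note: 0% = vehicle and 100% = reference inhibitor.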 The settings on record: P. falciparum 3D7 crude extract, LDH APAD/NBT absorbance; at 2 µM; stronger effect = higher value.
A short description of experiment [4]: inhibition of 3D7 malaria parasite growth – strain 3D7 (AID 2306).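 Note: 0% = DMSO wells and 100% = chloroquine plus artemisinin control wells.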 The settings on record: P. falciparum 3D7 erythrocytic growth, LDH absorbance, 72 h; at 2 µM; stronger effect = higher value.
For experiment [5], the target named is Calcium-dependent protein kinase 1 (Plasmodium falciparum (isolate 3D7)) (UniProt P62344). Put plainly: PfCDPK1 kinase inhibitors, biochemical, TCAMS library (AID 1159585; cut-off not given, nearly all actives have IC50 up to about 0.98 µM;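 note: inhibitors leave more ATP so luminescence rises with inhibition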). The settings on record: recombinant PfCDPK1, Kinase-Glo ATP depletion luminescence.
Sequence of Calcium-dependent protein kinase 1 (Plasmodium falciparum (isolate 3D7)) (P62344 whole entry, looked up): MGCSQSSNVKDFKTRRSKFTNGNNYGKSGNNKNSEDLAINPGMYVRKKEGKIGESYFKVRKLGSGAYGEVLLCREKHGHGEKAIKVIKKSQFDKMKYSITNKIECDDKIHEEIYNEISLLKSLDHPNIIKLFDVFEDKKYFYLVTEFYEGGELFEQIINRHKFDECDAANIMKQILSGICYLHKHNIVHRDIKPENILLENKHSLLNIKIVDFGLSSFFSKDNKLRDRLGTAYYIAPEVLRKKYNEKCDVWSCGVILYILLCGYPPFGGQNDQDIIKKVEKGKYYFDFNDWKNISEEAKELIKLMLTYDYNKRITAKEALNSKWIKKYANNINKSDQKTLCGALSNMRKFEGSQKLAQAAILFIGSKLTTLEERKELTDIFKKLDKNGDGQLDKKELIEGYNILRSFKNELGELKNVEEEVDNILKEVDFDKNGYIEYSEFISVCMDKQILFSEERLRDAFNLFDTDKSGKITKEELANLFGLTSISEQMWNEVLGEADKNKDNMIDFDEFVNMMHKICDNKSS
The target in experiment [6] is Plasmodium falciparum protein kinase 6 (PK6, PF3D7_1337100) (UniProt Q8IDW1). Put plainly: PfPK6 kinase inhibitors, biochemical, TCAMS library (AID 1159586). The settings on record: recombinant PfPK6, Kinase-Glo ATP depletion luminescence.
Sequence of Plasmodium falciparum protein kinase 6 (PK6, PF3D7_1337100) (Q8IDW1 1-305): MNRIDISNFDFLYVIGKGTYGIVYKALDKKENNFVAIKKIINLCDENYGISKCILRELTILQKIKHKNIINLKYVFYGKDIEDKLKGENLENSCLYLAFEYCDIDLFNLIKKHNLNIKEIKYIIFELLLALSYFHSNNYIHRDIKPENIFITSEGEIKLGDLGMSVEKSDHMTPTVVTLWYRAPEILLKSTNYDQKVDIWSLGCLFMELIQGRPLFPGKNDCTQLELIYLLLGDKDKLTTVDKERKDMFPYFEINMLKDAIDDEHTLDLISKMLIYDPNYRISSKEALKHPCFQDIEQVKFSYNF
The target in experiment [7] is Protein kinase 7 (PK7), Plasmodium falciparum 3D7 (PF3D7_0213400) (UniProt Q7YTF7). Put plainly: inhibition of Plasmodium PK7 catalytic activity – biochemical, TCAMS antimalarial set, Kinase-Glo luminescence (AID 1159587). The following applies: recombinant PfPK7, Kinase-Glo ATP depletion luminescence.
Sequence of Protein kinase 7 (PK7), Plasmodium falciparum 3D7 (PF3D7_0213400) (Q7YTF7 1-343): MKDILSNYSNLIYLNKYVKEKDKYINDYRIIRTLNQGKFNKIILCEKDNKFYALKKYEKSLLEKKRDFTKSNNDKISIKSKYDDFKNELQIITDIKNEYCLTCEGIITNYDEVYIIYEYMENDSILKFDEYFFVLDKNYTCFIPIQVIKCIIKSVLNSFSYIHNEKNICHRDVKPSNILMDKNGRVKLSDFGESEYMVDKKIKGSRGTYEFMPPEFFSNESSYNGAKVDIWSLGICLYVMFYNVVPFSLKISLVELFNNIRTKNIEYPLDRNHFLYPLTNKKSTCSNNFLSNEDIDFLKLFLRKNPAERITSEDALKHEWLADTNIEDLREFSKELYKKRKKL
Experiment [8] has as its target Calcium-dependent protein kinase 4 (Plasmodium falciparum (isolate 3D7)) (UniProt Q8IBS5). As to the kind of experiment: PfCDPK4 kinase inhibitors, biochemical, TCAMS library (AID 1159588; cut-off not given, nearly all actives have IC50 up to about 0.91 µM). The following applies: recombinant PfCDPK4, Kinase-Glo ATP depletion luminescence.

Each structure is given as a SMILES string. Values without a mark were called inactive. For some assays here: Entries with a potency or affinity are not part of this list. Calls of active or inactive are those of the source. Unless noted, the rule behind the calls is not given here.

Sequence of L-lactate dehydrogenase (Plasmodium falciparum (isolate CDC / Honduras)) (Q27743 whole entry, looked up): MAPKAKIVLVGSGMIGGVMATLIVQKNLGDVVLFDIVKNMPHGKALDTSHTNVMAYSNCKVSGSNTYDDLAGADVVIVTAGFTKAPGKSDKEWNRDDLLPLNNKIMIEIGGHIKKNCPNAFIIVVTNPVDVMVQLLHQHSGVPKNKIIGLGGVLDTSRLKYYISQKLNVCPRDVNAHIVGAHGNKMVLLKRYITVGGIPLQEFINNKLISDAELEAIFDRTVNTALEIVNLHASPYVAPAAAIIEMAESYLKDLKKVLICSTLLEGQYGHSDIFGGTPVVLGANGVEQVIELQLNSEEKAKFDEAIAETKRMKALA
Sequence of Calcium-dependent protein kinase 4 (Plasmodium falciparum (isolate 3D7)) (Q8IBS5 whole entry, looked up): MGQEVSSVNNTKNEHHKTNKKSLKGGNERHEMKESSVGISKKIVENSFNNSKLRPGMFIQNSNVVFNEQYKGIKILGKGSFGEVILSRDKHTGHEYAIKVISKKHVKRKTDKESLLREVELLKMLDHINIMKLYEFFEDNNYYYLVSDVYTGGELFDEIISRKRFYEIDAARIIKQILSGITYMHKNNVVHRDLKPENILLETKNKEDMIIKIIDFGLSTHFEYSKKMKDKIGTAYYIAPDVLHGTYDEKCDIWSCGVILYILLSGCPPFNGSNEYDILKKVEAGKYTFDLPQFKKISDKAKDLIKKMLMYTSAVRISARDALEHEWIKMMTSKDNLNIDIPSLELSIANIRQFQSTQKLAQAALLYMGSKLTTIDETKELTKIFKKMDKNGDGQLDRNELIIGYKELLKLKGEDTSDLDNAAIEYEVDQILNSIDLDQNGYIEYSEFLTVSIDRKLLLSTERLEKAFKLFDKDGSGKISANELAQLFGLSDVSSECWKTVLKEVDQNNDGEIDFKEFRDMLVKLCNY

For `Cc1[nH]c(C)c([N+](=O)[O-])c(=O)c1-c1ccc(Oc2ccc(OC(F)(F)F)cc2)cc1`, the growth inhibition in experiment [1] and in experiment [4] was 97% (active) in each case. For the same molecule, the inhibition in experiment [2] and in experiment [3] was -2% each time. Besides, the outcome in experiment [5], in experiment [6], in experiment [7] and in experiment [8] was inactive.
With `COC(=O)c1cccc(CNCc2ccc(-c3ccc(-c4nc5c(C)cccc5[nH]4)cc3)cc2)c1`, the growth inhibition in experiment [1] is 86% (active); in experiment [4], 102% (active). The inhibition in experiment [2] is 17%; in experiment [3], 3%. The outcome in experiment [5], in experiment [6], in experiment [7] and in experiment [8] was inactive.
Regarding `Cc1cc(C)n2nc(C(=O)Nc3cc(C(F)(F)F)ccc3N3CCOCC3)nc2n1`, the figures for the growth inhibition in experiment [1] and in experiment [4] were 91% (active) and 94% (active), respectively. For the same molecule, the inhibition in experiment [2] is 2%; in experiment [3] it was -3%. Moreover, the outcome in experiment [5], in experiment [6], in experiment [7] and in experiment [8] was inactive.
For `O=C(Nc1nc(-c2ccccn2)cc2ccccc12)c1cccc(Cl)c1`, the growth inhibition in experiment [1] was 72% (active); in experiment [4], 96% (active). The inhibition in experiment [2] is 59% (active); in experiment [3] it was -3%. In addition, the outcome in experiment [5], in experiment [6], in experiment [7] and in experiment [8] was inactive.
Consider `Cc1ccc(Oc2ncccc2C(=O)Nc2cccc3cccnc23)c(C)c1`, for which the growth inhibition in experiment [1] is 76% (active); in experiment [4] it was 99% (active). The inhibition in experiment [2] was -13%; in experiment [3], 0%. Moreover, the result in experiment [5], in experiment [6], in experiment [7] and in experiment [8] was inactive.
`COc1ccc(CCNCCCCCCNCCc2ccc(OC)c(OC)c2Cl)c(Cl)c1OC`: the growth inhibition in experiment [1] is -2%; in experiment [4], 96% (active). For the same molecule, the inhibition is 19% in experiment [2] and 1% in experiment [3]. In addition, the result in experiment [5], in experiment [6], in experiment [7] and in experiment [8] was inactive.
`CCCCCc1cc(O)c2c(c1)OC(C)(C)C=C2C1=CCN(Cc2ccsc2)CC1`: the growth inhibition in experiment [1] was 48%; in experiment [4], 98% (active). The results for the inhibition in experiment [2] and in experiment [3] were 20% and -1%, respectively. For the same molecule, the outcome in experiment [5], in experiment [6], in experiment [7] and in experiment [8] was inactive.
As to `Cc1ccc2[nH]c(-c3ccc(/C=C/C(=O)NC4CCN(Cc5ccccc5)CC4)cc3)nc2c1C`, the values for the growth inhibition in experiment [1] and in experiment [4] were 92% (active) and 101% (active), respectively. In addition, the inhibition in experiment [2] was 22%; in experiment [3], 4%. The outcome in experiment [5], in experiment [6], in experiment [7] and in experiment [8] was inactive.
As to `Cc1cccc2[nH]c(-c3cccc(-c4ccc(CNCCNC(=O)c5ccnn5C)cc4)c3)nc12`, the growth inhibition was 100% (active) in experiment [1] and 102% (active) in experiment [4]. Further, the inhibition in experiment [2] was 21%; in experiment [3], -2%. The result in experiment [5], in experiment [6], in experiment [7] and in experiment [8] was inactive.
`Cc1cnc(N2CCN(CCCN3CCCC3)CC2)nc1Oc1ccc(-n2ccnc2)cc1`: the growth inhibition in experiment [1] was 82% (active); in experiment [4], 99% (active). For the same molecule, the inhibition is 12% in experiment [2] and 4% in experiment [3]. Also, the result in experiment [5], in experiment [6], in experiment [7] and in experiment [8] was inactive.
As for `c1ccc2cc3c(Nc4ccc(N5CCCCCC5)cc4)ccnc3cc2c1`, the growth inhibition in experiment [1] was 76% (active); in experiment [4], 94% (active). Further, the inhibition in experiment [2] is 10%; in experiment [3] it was 1%. The result in experiment [5], in experiment [6], in experiment [7] and in experiment [8] was inactive.
`CCCCCCCCNCCCSCCCNCCCCCCCC`: the results for the growth inhibition in experiment [1] and in experiment [4] were 47% and 97% (active), respectively. For the same molecule, the inhibition in experiment [2] was 63% (active); in experiment [3], -3%. Also, the result in experiment [5], in experiment [6], in experiment [7] and in experiment [8] was inactive.
As for `COc1ccc(Nc2ncc3c(-c4cccc(NC(=O)CC(C)C)c4)c[nH]c3n2)cc1OC`, the figures for the growth inhibition in experiment [1] and in experiment [4] were 71% (active) and 101% (active), respectively. In addition, the results for the inhibition in experiment [2] and in experiment [3] were 37% and 5%, respectively. Besides, the result in experiment [5], in experiment [6], in experiment [7] and in experiment [8] was inactive.
Take `COc1ccc(C2CC(c3cccs3)=NN2C(=O)c2ccccc2)cc1OC` (configuration not stated): the growth inhibition in experiment [1] is 83% (active); in experiment [4], 99% (active). The inhibition in experiment [2] and in experiment [3] was 5% throughout. Also, the result in experiment [5], in experiment [6], in experiment [7] and in experiment [8] was inactive.
Take `Cc1cc(NCCC(=O)Nc2ccccc2)nc(NCC2CCCCC2)n1`: the growth inhibition is 62% (active) in experiment [1] and 100% (active) in experiment [4]. Also, the values for the inhibition in experiment [2] and in experiment [3] were 14% and 3%, respectively. The outcome in experiment [5], in experiment [6], in experiment [7] and in experiment [8] was inactive.
Take `Cc1cc(=O)c(-c2cccc(Oc3ccc(Cl)cc3)c2)c(C)[nH]1`: the growth inhibition in experiment [1] is 95% (active); in experiment [4], 96% (active). The inhibition in experiment [2] was -2%; in experiment [3], -4%. Also, the outcome in experiment [5], in experiment [6], in experiment [7] and in experiment [8] was inactive.
Regarding `CCCCCn1c(Sc2ccc(C#N)c([N+](=O)[O-])c2)nnc1-c1ccc(OC)cc1`, the growth inhibition in experiment [1] is 44%; in experiment [4], 88% (active). The values for the inhibition in experiment [2] and in experiment [3] were 8% and 4%, respectively. Besides, the outcome in experiment [5], in experiment [6], in experiment [7] and in experiment [8] was inactive.
For the molecule `COc1ccc2nccc([C@@H](O)CN3CCC(NC(=O)C(c4cc5ccccc5o4)N4CCN(c5ccccc5OC)CC4)CC3)c2c1` (some centres not stated), the results for the growth inhibition in experiment [1] and in experiment [4] were 83% (active) and 99% (active), respectively. Also, the inhibition in experiment [2] was 14%; in experiment [3] it was -5%. In addition, the result in experiment [5], in experiment [6], in experiment [7] and in experiment [8] was inactive.
For `CCNC(=O)Nc1cccc(-c2cccc(-c3nc4ccc(C(F)(F)F)cc4[nH]3)c2)c1`, the growth inhibition in experiment [1] is 32%; in experiment [4], 91% (active). For the same molecule, the inhibition is 50% (active) in experiment [2] and 2% in experiment [3]. Moreover, the result in experiment [5], in experiment [6], in experiment [7] and in experiment [8] was inactive.

These data come from PubChem BioAssay.
